According to PubChem BioAssay AID488977 (Johns Hopkins Ion Channel Center, 2010):
Hit rate of the full screen: of about 310,000 compounds, about 1,500 (0.48%) were called active. The sample holds actives, similar compounds and a random draw of the others, so the mix is not that of the screen.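 The calls were made as follows: active = initial fluorescence not abnormally high and integrated response B-score, plate-corrected, over 3 SD above library mean; inactive = the rest.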

The molecules below were run against High affinity choline transporter 1 (Homo sapiens) (UniProt Q9GZV3) (assay: allosteric activators of human choline transporter – cell-based, membrane potential dye, choline EC20, primary screen (AID 488977)). Conditions: CHT-expressing cells, at 10 µM, LV-AA mutant CHT in HEK293 cells; stronger effect = higher value.
Sequence of High affinity choline transporter 1 (Homo sapiens) (Q9GZV3 whole entry, looked up): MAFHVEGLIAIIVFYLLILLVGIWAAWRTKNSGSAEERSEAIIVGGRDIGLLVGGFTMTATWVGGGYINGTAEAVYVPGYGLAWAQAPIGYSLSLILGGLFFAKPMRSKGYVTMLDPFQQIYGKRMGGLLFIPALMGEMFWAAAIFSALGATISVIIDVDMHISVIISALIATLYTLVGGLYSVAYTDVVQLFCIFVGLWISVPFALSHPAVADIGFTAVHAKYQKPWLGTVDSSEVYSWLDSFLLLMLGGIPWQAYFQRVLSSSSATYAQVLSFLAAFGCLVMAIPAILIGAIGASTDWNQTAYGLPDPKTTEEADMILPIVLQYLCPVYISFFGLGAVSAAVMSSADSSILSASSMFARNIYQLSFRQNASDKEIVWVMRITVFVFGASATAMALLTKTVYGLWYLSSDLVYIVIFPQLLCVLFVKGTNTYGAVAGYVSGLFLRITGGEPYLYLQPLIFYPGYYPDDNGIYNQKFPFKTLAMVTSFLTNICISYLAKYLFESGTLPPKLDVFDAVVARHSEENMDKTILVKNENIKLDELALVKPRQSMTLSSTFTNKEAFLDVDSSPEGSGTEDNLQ

Row | SMILES | B-score
1 | c1ccc(C2c3[nH]c4ccccc4c3CCN2Cc2cccn2-c2cccnc2)nc1 (stereo unspecified) | inactive
2 | CCn1cc(S(=O)(=O)c2cccc(C)c2)c(=O)c2cc(F)c(N3CCN(C)CC3)cc21 | 8.24 (active)
3 | COc1ccc(C(=O)NCC(c2ccco2)N2CCc3ccccc32)cc1OC (stereo unspecified) | inactive
4 | C=CCNc1nnc(C)c2ccccc12 | 7.04 (active)
5 | CCCCCN(C(=O)CCC(=O)OCCOc1ccc(OC)cc1)c1c(N)n(CCCC)c(=O)[nH]c1=O | inactive
6 | COc1ccc(NC(=O)CCC(=O)N2CCN(S(=O)(=O)c3ccc(C)cc3)CC2)c(OC)c1 | inactive
7 | COc1cnn(-c2ccc([N+](=O)[O-])cc2)c(=O)c1Cl | inactive
8 | CCN(CC)CCn1c2c(c(SCC(=O)Nc3nc4ccccc4s3)nc1=O)CCCC2 | inactive
9 | CCCCCCSc1ccc([C@@H]2[C@@H]3C(=O)N(CC)C(=O)[C@@H]3[C@]3(C(=O)OC)CCCCN23)cc1OC | inactive
10 | COc1ccc(C(=O)C2CCCN(C(=O)c3ccc(OC)o3)C2)c(C)c1 (stereo unspecified) | inactive
11 | O=Cc1ccc(OCc2cn3ccccc3n2)cc1 | 7.07 (active)
12 | O=C(C1CCCO1)N1CCC(c2nc3ccccc3[nH]2)CC1 (stereo unspecified) | inactive
13 | CCCCCCCCn1c2c(c(=N)c3c1CCC3)CCCC2 | 12.2 (active)
14 | NC(N)=Nc1nc(-c2ccccc2)c2cc(Cl)ccc2n1 | inactive
15 | O=C(CSc1nnc(-c2ccccc2)o1)N1CCOCC1 | inactive
16 | O=C(c1ccccc1F)N(Cc1ccccc1)Cc1ccccc1 | 6.51 (active)
17 | COc1ccc(-c2ccc3nnc(SCC(=O)Nc4ccc(NC(C)=O)cc4)n3n2)cc1 | inactive
18 | N=c1c2c3c(sc2nc2n1CCCCC2)CCCC3 | inactive
19 | CCOc1cc(C(=O)Nc2ccc(S(=O)(=O)Nc3cnc4ccccc4n3)cc2)cc(OCC)c1OCC | inactive
20 | Cc1cc(NC(=O)c2cnn3cccnc23)n(-c2ccccc2)n1 | 6.76 (active)
21 | O=[N+]([O-])c1ncc(Br)cc1Nc1ccccc1 | inactive
22 | CN(C(=O)c1cc2c(=O)n3ccccc3nc2s1)C1CCCCC1 | inactive
23 | Nc1ccccc1SCc1cc([N+](=O)[O-])cc2c1OCOC2 | 7.8 (active)
24 | COc1cc2c(cc1O)C(SC)=NC(C)(C)C2 | inactive
25 | COc1ccc(C2CC(c3ccc([N+](=O)[O-])cc3)=NN2C(C)=O)cc1 (stereo unspecified) | inactive
26 | Cc1cc(=O)oc2c(C)c(OC(C)C(=O)NC3CCN(Cc4ccccc4)CC3)ccc12 (stereo unspecified) | 6.43 (active)

Row | SMILES | B-score
27 | COc1cc2c(cc1OC)C(Nc1ccc(S(N)(=O)=O)cc1)=NC(C)(C)C2 | 9.17 (active)
28 | COc1cccc(OCC(=O)Nc2ccccc2C(N)=O)c1 | inactive
29 | Cc1ccc(C(=O)NC2CCCC(C)C2C)cc1S(=O)(=O)N1CCCCC1 (stereo unspecified) | inactive
30 | O=S(=O)(NCCCc1ccccc1)c1ccc(Br)cc1 | inactive
31 | CC(C)Oc1ccc(S(=O)(=O)N2CCOCC2)cc1NC(=O)C1CSC2(C)CCC(=O)N12 (stereo unspecified) | inactive
32 | CCN(CC)CCn1c2c(c(SCC(=O)Nc3ccc(C(C)C)cc3)nc1=O)CCC2 | inactive
33 | O=C(CSC1=NS(=O)(=O)c2cc(F)ccc2N1)Nc1ccccc1F | inactive
34 | O=C(NCCC1=CCCCC1)C1CCN(Cc2cnn(-c3ccccc3)c2-n2cccc2)CC1 | 6.26 (active)
35 | CCCNC(=O)c1ccc(N2CCC3(CC2)CC(c2cccc(Br)c2)=NO3)c(NC(=O)c2ccco2)c1 | inactive
36 | O=C(Nc1ccc(S(=O)(=O)N2CCCCC2)cc1)C1CCN(C(=O)c2ccc(F)cc2)CC1 | inactive
37 | CN1C(C(=O)NCc2ccco2)CC2Cn3c(nc4ccccc43)C21 (stereo unspecified) | inactive
38 | Cc1c(OC(C)C(=O)NCC2CCC(C(=O)O)CC2)ccc2c1oc(=O)c1ccccc12 (stereo unspecified) | inactive
39 | COc1ccccc1CNC(=O)C1CCN(S(=O)(=O)c2ccc3c(c2)OCCO3)CC1 | inactive
40 | COc1ccc(NC(=O)CN(C)C(=O)c2cccc(S(=O)(=O)N3CCN(c4ccccc4)CC3)c2)cc1 | inactive
41 | Cc1cccn2c(=O)c3cc(C(=O)NCCN4CCOCC4)c(=N)n(Cc4cccnc4)c3nc12 | inactive
42 | Cc1cc(Nc2ccc(Br)cc2)nc2ccccc12 | inactive
43 | CCC1Nc2ncnc(N3CCN(c4ccccc4)CC3)c2N(Cc2ccc(Cl)cc2)C1=O (stereo unspecified) | inactive
44 | Cc1cc(Br)ccc1NC(=O)CN(C)C(=O)CN1C(=O)NC2(CCCC2)C1=O | inactive
45 | COc1ccccc1C1C2=C(COC2=O)Nc2cc3c(cc21)OCO3 (stereo unspecified) | inactive
46 | CC1(C)Cc2c(sc3nc4n(c(=N)c23)CCCCC4)CO1 | 7.43 (active)
47 | CCCCn1c(N)c(N(CCC(C)C)C(=O)c2ccc([N+](=O)[O-])o2)c(=O)[nH]c1=O | inactive
48 | CCCCCCCCCCOC(=O)Cn1c(COc2cccc(OC)c2)[n+](C)c2ccccc21 | 10.7 (active)
49 | CCN1C(=O)[C@H]2[C@@H](c3ccc(-c4ccc(F)cc4)cc3)N[C@@](Cc3ccccc3)(C(=O)OC)[C@H]2C1=O | inactive
50 | Cc1nc2ccccc2c(=O)n1CCCn1ccnc1 | 8.67 (active)
51 | Cc1nnc(SCCCn2c(N3CCCCC3)nc3c2c(=O)[nH]c(=O)n3C)s1 | inactive
52 | O=C(CCCn1c(SCC(=O)c2ccc(F)cc2)nc2ccccc2c1=O)NCc1ccco1 | inactive

Row | SMILES | B-score
53 | O=C(NCC(c1ccco1)N1CCc2ccccc21)c1cccc(F)c1 (stereo unspecified) | inactive
54 | COc1cc2c(cc1OC)C(C(C)C)=NC(C)(C)C2 | inactive
55 | CCOC(=O)c1cn(CC)c2cc(F)c(F)cc2c1=O | 7.03 (active)
56 | O=C(Nc1ccccc1N1CCCCC1)c1cccc(F)c1 | inactive
57 | CC(=O)N1CC[n+]2c(-c3ccc([N+](=O)[O-])cc3)csc21 | 7.27 (active)
58 | CCOc1ccc(C2c3[nH]c4ccccc4c3CCN2Cc2cccn2-c2ncccn2)cc1 (stereo unspecified) | 6.79 (active)
59 | Cc1cccc(N(Cc2ccccc2)C(=O)c2ccccc2F)c1 | inactive
60 | Cn1cccc1C(=O)NNC(=O)COc1ccc(Br)cc1 | inactive
61 | CCOCCCNc1nc(-c2ccccc2)nc2ccccc12 | inactive
62 | CCN1C(=NCCc2cccnc2)N[C@@H](c2ccccc2)C(C(=O)OC)=C1C | inactive
63 | COc1cccc(OCCCN2CCCCCC2)c1 | inactive
64 | CC(=O)Nc1ccc(C(=O)Nc2cccc(S(=O)(=O)NC3=NCCC3)c2)cc1 | inactive
65 | CCOC(=O)C1CCN(C(=O)COC(=O)C2CCN(S(=O)(=O)c3ccc4c(c3)OCCO4)CC2)CC1 | inactive
66 | C=CCNc1nnc(SCC(=O)N2CCCCC2)c2ccccc12 | inactive
67 | Cc1ccc(N2CC(C(=O)N3CCC4(CC3)CC(=O)c3ccccc3O4)CC2=O)cc1C (stereo unspecified) | inactive
68 | COc1ccc2c(c1)[C@H]1[C@H](CO2)[C@H](c2ccccc2)[C@]2(C)C(=O)Nc3cc(F)c(F)cc3C(=O)N12 | inactive
69 | CCOC(=O)C1CCN(c2ccc(C(=O)O)cc2[N+](=O)[O-])CC1 | inactive
70 | O=C(Nc1ccc2nc3n(c(=O)c2c1)CCCC3)c1ccc(Cl)nc1 | inactive
71 | N#Cc1ccc(/C=C2\CCn3c2nc2cc(C(=O)O)ccc2c3=O)cc1 | 6.78 (active)
72 | CN(C)/C=C/C(=O)c1cnc2sccn2c1=O | 6.34 (active)
73 | O=C(Nc1ncccc1O)c1ccc(C(=O)c2ccccc2)cc1 | inactive
74 | Cc1cccc(C(=O)Nc2ccccc2N2CCN(c3ccc(F)cc3)CC2)c1 | inactive
75 | O=C1CCCCC1Sc1ccc(Cl)cc1[N+](=O)[O-] (stereo unspecified) | inactive
76 | O=C(c1ccccc1)N1CCN(c2ccc([N+](=O)[O-])c(NCc3ccco3)c2)CC1 | inactive
77 | O=C(NCC(c1ccco1)N1CCc2ccccc2C1)c1ccccc1Cl (stereo unspecified) | inactive
78 | CCOC(=O)c1c(C)oc2cc(Sc3ccccc3)c(O)c(O)c12 | inactive

Row | SMILES | B-score
79 | Nc1nc(SCC(=O)NCCN2CCOCC2)nc2sc3c(c12)CCC3 | inactive
80 | CS(=O)(=O)N(CC(O)Cn1c2ccccc2c2ccccc21)c1cccc2ccccc12 (stereo unspecified) | inactive
81 | COc1ccc(/C=N/NC(=O)c2cc(-c3cccc(C)c3)nc3ccccc23)cc1O | inactive
82 | O=C(Nc1ncccc1O)c1ccc(S(=O)(=O)N2CCCC2)cc1 | inactive
83 | COc1ccc(Nc2nnc(C)c3ccccc23)cc1 | inactive
84 | Brc1cnc2ccccc2c1N1CCCCC1 | inactive
85 | Cn1c(=O)n(C)c2cc(C(=O)Nc3ccc4c(c3)OCO4)ccc21 | 6.95 (active)
86 | O=C(c1cc(Cl)cc(Cl)c1)N1CCC(=O)N(C(COCc2ccccc2)Cc2ccccc2)CC1 (stereo unspecified) | inactive
87 | Cc1nc2ccccc2c(=O)n1Cc1ccc([N+](=O)[O-])cc1 | inactive
88 | O=C(NCCc1ccco1)C(=O)NCCC1CCCCN1S(=O)(=O)c1ccccc1 (stereo unspecified) | inactive
89 | Cn1c(=O)[nH]c(=O)c2c1nc(N1CCN(CCO)CC1)n2CCSc1nc2ccccc2s1 | 7.66 (active)
90 | CCS(=O)(=O)c1cc([N+](=O)[O-])c(Sc2ccccc2N)s1 | inactive
91 | COc1ccc(CCNc2cc(N3CCN(C(=O)c4ccccc4OC)CC3)ccc2[N+](=O)[O-])cc1OC | inactive
92 | COc1ccccc1N(C)S(=O)(=O)c1ccc(Cl)c(C(=O)Nc2ccncc2)c1 | inactive
93 | COc1ccc(Cn2c(-c3ccc(Cl)cc3)c[n+]3ccccc23)cc1 | 7.07 (active)
94 | CN(/N=C/c1ccccc1)C(=S)c1ccccc1 | inactive
95 | CCC(C)(C)NC(=O)c1cc([N+](=O)[O-])ccc1N1CCCCC1 | inactive
96 | Cc1sc2ncnc(N3CCC(C(=O)NNC(=O)c4ccc(F)cc4)CC3)c2c1C | inactive
97 | O=C(Nc1ccccc1N1CCN(c2ccccc2)CC1)c1cccc(F)c1 | 7.46 (active)
98 | C1=C(CCNc2ncnc3c2cnn3-c2ccccc2)CCCC1 | inactive
99 | O=C1N[C@@H](Cc2ccccc2)C(=O)N2[C@H]1C[C@]1(Br)c3ccccc3N(S(=O)(=O)c3ccccc3)[C@H]21 | inactive
100 | COc1ccccc1C(=O)Nc1ccccc1C(=O)Nc1ccccc1 | inactive
101 | N=c1c2c3c(sc2ncn1N)CCCCC3 | inactive
